Source: PubChem
Gli-Sufu block = blocks Gli-Sufu signaling in a luciferase reporter. Sufu-KO-LIGHT fibroblasts, Gli luciferase reporter luminescence. inhibition, % at 5 µM. 340,000 tested, 0.74% active;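 active means inhibition above about 55%, limit read from the data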;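 further: 0% = DMSO-treated cells and 100% = wells with medium but no cells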
NCOA2 inhibitor = human SRC2 (NCOA2) inhibition; Q15596; HEK293 GAL4-SRC2 luciferase reporter, luminescence; inhibition, % at 9 µM; 370,000 tested, 0.17% active; AID 651957;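 active means inhibition above the mean inhibition of all tested compounds plus 3 SD, set per campaign, cut at about 52% in these data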;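 further: 0% = DMSO treated cells and 100% = cells given Gossypol at 36 µM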
SRC1 inh = human NCOA1 inhibition; 360,000 tested, 0.12% active; inhibition, % at 3.6 µM; HEK293 GAL4-SRC1 luciferase reporter, luminescence; AID 588354;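 active means inhibition above the campaign mean plus 3 SD, with each screening campaign given its own cutoff, cut at about 60% in these data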;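 further: 0% = DMSO treated cells and 100% = gossypol at 36 µM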
NR2F2 inh = inhibitors of human COUP-TFII (NR2F2) | P24468 | HEK293T NGFI-A luciferase reporter, luminescence | inhibition, % at 8.6 µM | 370,000 tested, 0.7% active;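 active means inhibition above a per-plate cutoff, mean inhibition of test wells between control levels plus 3 SD, cut at about 38% in these data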;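 further: cells cotransfected with COUP-TFII expression vector driving the NGFI-A reporter; 0% = median of COUP-TF2 test wells and 100% = reporter-only cells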
SRC3 inh = inhibitors of human steroid receptor coactivator 3 (SRC3); HEK293 GAL4-SRC3 luciferase reporter, luminescence; Q9Y6Q9; inhibition, % at 3.6 µM; 360,000 tested, 0.17% active; AID 588352;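 active means inhibition above a per-campaign cutoff, the mean of all compounds plus 3 SD, cut at about 60% in these data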;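 further: 0% = DMSO-treated cells and 100% = gossypol-treated cells at 36 µM; higher means less SRC3-driven luciferase light from the GAL4 reporter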
LRH-1 inv ag = NR5A2 inverse agonism in reporter assay; O00482; HEK293T StAR-luciferase reporter, LRH-1 transfected, 24 h; inhibition, % at 3.6 µM; AID 602396; 360,000 tested, 0.13% active;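 active means inhibition above the mean inhibition of all tested compounds plus 3 SD, cut at about 73% in these data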;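 further: 0% = DMSO wells and 100% = reporter-only cells lacking LRH-1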
Gli antag conf = Gli-SUFU antagonism confirmation, single concentration. shares compounds with Gli-Sufu block. Sufu-KO-LIGHT cells, Gli luciferase reporter, luminescence. inhibition, % at 5 µM. 2,500 tested, 40% active;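 active means mean inhibition at 5 µM reaching about 45%, limit read from the data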;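 further: plate controls were DMSO-treated cells for no effect and wells lacking cells for full effect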
SufuKO cytotox = cytotoxicity counter-screen for Gli-SUFU antagonists | AID 651994 | cytotoxicity, % at 5 µM | shares compounds with Gli-Sufu block | 2,500 tested, 32% active | Sufu-KO-LIGHT cells cytotoxicity, ATP luminescence;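 active means mean cytotoxicity at 5 µM above about 25%, limit read from the data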;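 further: cells exposed to compound overnight for roughly 16 to 18 hours; plate controls were DMSO wells with cells for no effect and medium without cells for full effect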
Wnt3a cs = inhibits Wnt3a reporter, counter-screen for Gli-SUFU antagonists. shares compounds with Gli-Sufu block. Wnt-LIGHT cells, Wnt3a-driven luciferase reporter, luminescence. inhibition, % at 6.25 µM. 2,500 tested, 20% active;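 active means mean inhibition above about 25%, limit read from the data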
Starred values were filed as active, the others as inactive; / = not tested or not shown. The list is not random: actives were taken first. Their share in the collection is about 1.3%.

SMILES | Gli-Sufu block | NCOA2 inhibitor | SRC1 inh | NR2F2 inh | SRC3 inh | LRH-1 inv ag | Gli antag conf | SufuKO cytotox | Wnt3a cs
CCCC(=O)N1CCC[C@]2(CC[C@H](CCC#N)O2)C1 | / | -14.3 | / | 4.8 | / | / | / | / | /
O=c1[nH]c(=O)n(Cc2ccco2)c2c1C(C(F)(F)F)(C(F)(F)F)N=C(c1ccc(F)cc1)N2 | 51.2 | -22.1 | 0.5 | -9.2 | 0.3 | -9.6 | 64.7* | 15.7 | 62.2*
CC(c1ccc(NC(=O)OC(C)(C)C)cc1)c1cn(C)c2ccccc12 (stereo unspecified) | / | -22.1 | / | -14.8 | / | / | / | / | /
COCc1cc(N2CCNC[C@@H]2C)ccc1N1CCN(Cc2ccccc2)[C@H](C)C1 | / | -22.6 | / | 17.0 | / | / | / | / | /
CCOC(=O)C(C)Oc1cccc2c(=O)n(CC(=O)NCc3ccccc3)ccc12 (stereo unspecified) | 57.6* | 21.6 | -3.4 | -68.7 | 23.9 | 16.4 | 47.9* | 55.4* | 5.8
CCCCCCCCN1C(=O)[C@@H](CC(=O)NCc2cccc(C(F)(F)F)c2)C[C@@]2(C(=O)OC)C1=C[C@H](C(C)C)O[C@@H]2C1CC1 | / | -20.0 | / | 7.3 | / | / | / | / | /
CC1CCC2(CCC(=O)N2CCCOC(=O)NC(C)(C)C)CC1 (stereo unspecified) | / | 29.3 | / | -3.6 | / | / | / | / | /
O=C(Nc1nc2c(Br)cccc2s1)c1ccc2c(c1)OCCO2 | / | / | / | -25.9 | / | / | / | / | /
COc1cccc2sc(Nc3nnc(-c4ccccc4Cl)o3)nc12 | 3.0 | 3.9 | -8.0 | -6.0 | -6.0 | 39.9 | / | / | /
CCOC(=O)c1sc(NC(=O)c2cccc(S(=O)(=O)N3CCc4ccccc43)c2)c(C#N)c1C | 73.0* | 24.7 | -5.2 | 3.5 | 17.4 | 1.1 | 78.2* | 16.3 | 72.0*
COC(=O)C1CN(Cc2ccc(OC)cc2)CCS(=O)(=O)N1Cc1cn(Cc2ccc(C)cc2)nn1 (stereo unspecified) | / | -11.9 | / | 22.1 | / | / | / | / | /
C[C@H](O)[C@@H]1CN2CCc3c([nH]c4cccc(-c5ccccc5)c34)[C@@H]2C[C@@H]1N(C)C(=O)Nc1ccccc1 | / | 3.0 | / | -17.3 | / | / | / | / | /
COc1ccc(-c2n(Cc3ccccc3)c3ccccc3[n+]2Cc2ccccc2)cc1 | 72.0* | 34.9 | -1.8 | 23.1 | 35.3 | 43.6 | 76.8* | 32.9* | -24.1
Oc1ccccc1CNc1cnc2ccccc2c1 | 5.0 | -27.1 | -68.4 | -18.3 | -62.1 | -89.1 | / | / | /
CN(c1ccc(NC(=O)CCc2c[nH]c3ccccc23)cc1)c1ccccn1 | / | 0.5 | / | -6.4 | / | / | / | / | /
CN1/C(=C\C(=O)COC(=O)c2ccco2)C(C)(C)c2ccccc21 | 11.8 | 1.9 | 3.7 | 3.8 | 6.3 | 15.7 | / | / | /
Nc1[nH]c(C(=O)c2ccccc2)c(-c2ccc3ccccc3c2)c1C(=O)NCCc1ccc(Cl)cc1 | / | / | / | 11.8 | / | / | / | / | /
NC(N)=NC(N)=Nc1ccc(SC(F)(F)F)cc1 | 67.0* | 27.3 | -4.8 | 4.2 | 22.4 | 22.5 | 71.9* | 27.9* | 94.4*
O=C(CSc1nc2ccccc2c(=O)n1-c1ccc(Cl)cc1)NNC(=S)Nc1ccccc1 | / | -24.6 | / | -0.4 | / | / | / | / | /
C=C(C)C#CCNCc1ccccc1 | / | -12.9 | / | -3.6 | / | / | / | / | /
COc1ccc(CCNC(=S)NC(=O)c2cc(OC)c(OC)c(OC)c2)cc1OC | 50.1 | 14.3 | -18.9 | 3.8 | 4.2 | 2.8 | 18.4 | 8.7 | 1.6
O=C(CSc1nnc(-c2cccnc2)n1Cc1ccco1)Nc1ccc(F)cc1Cl | / | 23.3 | / | -2.3 | / | / | / | / | /
CC(=O)/C(N=Nc1ccc(C(=O)O)cc1[N+](=O)[O-])=C(\C)O | 80.0* | -10.8 | 4.1 | 14.2 | 24.8 | 3.9 | 7.5 | 5.3 | -13.6
O=[N+]([O-])c1ccc(N/N=C/c2sc(N3CCOCC3)nc2-c2ccccc2)c(S(=O)(=O)Nc2ccccc2Cl)c1 | 69.1* | 12.7 | -39.1 | 5.5 | 9.2 | -11.7 | 81.2* | 12.3 | 60.4*
COc1ccc(S(=O)(=O)NC2CCCCCC2)cc1C(N)=O | 63.1* | 21.1 | -6.8 | 3.6 | -13.0 | -16.1 | 7.3 | 24.7 | -49.7
SMILES | Gli-Sufu block | NCOA2 inhibitor | SRC1 inh | NR2F2 inh | SRC3 inh | LRH-1 inv ag | Gli antag conf | SufuKO cytotox | Wnt3a cs
CCCCC(=O)NC(c1ccc(N(C)C)cc1)c1ccc2cccnc2c1O (stereo unspecified) | 87.6* | 3.3 | 46.4 | -30.7 | 43.8 | 13.0 | 85.9* | 36.8* | 93.3*
CCN(CC)c1ccc(/C=N/Nc2nc(C)cc(=O)[nH]2)c(O)c1 | 91.4* | 46.0 | 80.9* | -2.4 | 84.0* | 32.5 | 84.7* | 40.7* | 70.5*
O=C(CN1CCC(Cc2ccccc2)CC1)NCCc1ccc(F)cc1 | 3.6 | -11.6 | 6.9 | -1.3 | -4.7 | 1.4 | / | / | /
CCNC(=S)N1C2CCC1CC(NC(=O)Nc1ccc(C(=O)OCC)cc1)C2 (stereo unspecified) | -1.4 | -0.2 | -9.4 | -4.6 | 0.7 | -14.0 | / | / | /
COC(=O)[C@]12C[C@H](CC(=O)NCc3cccc(C(F)(F)F)c3)C(=O)N(Cc3ccco3)C1=C[C@H](C1CCCC1)O[C@@H]2C | / | -15.5 | / | 1.2 | / | / | / | / | /
Nc1cc(N)c(OCC(F)(F)F)cc1OCC(F)(F)F | 68.0* | / | 5.2 | / | -2.9 | -3.8 | 22.7 | 1.6 | 23.8
CCCCc1nnc(NC(=O)CSCc2cc(=O)n3cc(C)sc3n2)s1 | 51.4 | -22.9 | 8.0 | -1.6 | 11.9 | 17.1 | 14.4 | 10.5 | -12.2
CCC(=O)N1CCc2cc(Br)cc(S(=O)(=O)N3CCC(C(=O)NC(C)(C)C)CC3)c21 | 54.4 | 12.6 | 15.8 | -13.4 | -3.3 | 0.2 | 5.4 | 18.6 | -39.4
COc1ccc(C(=O)C[n+]2cc(-c3ccc(OC)cc3)n3c2CCCC3)cc1 | 73.5* | -3.8 | -0.3 | 1.6 | 9.8 | 8.3 | 68.0* | 26.2* | -4.0
O=C(CCc1ccccc1)N[C@H]1[C@@H](OC(=O)C2CC2)CCC[C@@]12C(=O)N(Cc1ccccc1)c1ccccc12 | / | 10.5 | / | 8.3 | / | / | / | / | /
CCOc1ccc(CN(C)CC(=O)Nc2ccc3c(c2)CCC3)cc1OC | 53.5 | 11.0 | -6.0 | -1.0 | 11.7 | 8.1 | 24.4 | 21.6 | -30.2
c1cnc2ccc(C(c3nnnn3C3CCCCC3)N3CCN(C4CCCCC4)CC3)cc2c1 (stereo unspecified) | 65.4* | -47.2 | 2.4 | 2.3 | 17.3 | 10.3 | 80.2* | 36.0* | -35.9
COc1ccc(Cn2c(NC(=O)c3ccccc3)nc(Cc3ccccc3)c2Cc2ccccc2)cc1 | / | -29.0 | / | -4.3 | / | / | / | / | /
O=C(C[C@H]1C/C=C\C[C@H](NC(=O)OCC2c3ccccc3-c3ccccc32)C(=O)O[C@H](c2ccccc2)CNC1=O)N[C@H](CO)Cc1ccccc1 | 62.7* | / | -1.0 | / | -7.8 | 3.7 | 53.7* | 34.2* | -12.3
CCCc1c(CC)c(=N)c2ccccc2n1C | 51.5 | / | 13.0 | / | -8.2 | 8.3 | 58.8* | 23.6 | 0.8
